# Laboratory results published in article PMC6212833.
# In all, about 2,000 compounds went through this assay and about 15 (0.8%) showed an effect of 50% or more. The entries come from a sample that favours strong results as a whole.
# Tested on: Balamuthia mandrillaris (ATCC PRA-291) trophozoites, axenic culture
# Experiment: primary screen, percent inhibition; higher = more effect of the substance;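 note: 0% = vehicle wells and 100% = lysate wells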
# Settings: 20 µM
# Experimental: Screening of a clinically approved library of compounds, compiled by the Small Molecule Discovery Center (SMDC) at the UCSF, was completed at 20 µM in 0.2% DMSO. All 2,177 drugs in the library were stored as 10 mM stocks dissolved in 100% DMSO (Sigma-Aldrich) at −20°C. B. mandrillaris amoebae were resuspended in axenic medium and distributed into opaque 384-well plates (Corning) at a density of 3,000 amoebae per well using a BioMek NX liquid handler. Negative-control wells were treated with vehicle only (0.2% DMSO in axenic medium), and positive-control wells simulating total destruction of amoebae were seeded with amoeba lysate generated by 3 consecutive freeze-thaw cycles. Following 72 h of incubation, 30 µl of CellTiter Glo reagent (CTG; Promega) was added to each well. The luminescence was measured with a Promega GloMax-Multi+ plate reader at 2, 4, and 8 h after CTG addition. […] The B-score, representing a plate-based statistical approach for correcting row, column, and edge effects, was also calculated for each compound in the library (75).
row,SMILES,% Inhibition [%]
1,CN1C(C(=O)Nc2ccccn2)=C(O)c2ccccc2S1(=O)=O,6.97
2,CCCCC(=O)N(Cc1ccc(-c2ccccc2-c2nn[nH]n2)cc1)[C@H](C(=O)O)C(C)C,21.1
3,CCN(CC)C(=O)C1(c2ccccc2)CC1CN (stereo not shown),21.4
4,COc1ccc2cc3[n+](cc2c1OC)CCc1cc2c(cc1-3)OCO2,29.8
5,CC(=O)N[C@@H](CS)C(=O)O [129971-L5],0.0866
6,O=C(O)CCCCC(=O)O,25.4
7,O=c1[nH]c(=O)n([C@H]2C[C@H](O)[C@@H](CO)O2)cc1F,4.91
8,O=C(Nc1cccc2c(=O)cc(-c3nn[nH]n3)oc12)c1ccc(OCCCCc2ccccc2)cc1,-2.25
9,Cc1cc2c(cc1S(N)(=O)=O)S(=O)(=O)CCC2,25.8
10,CCC(COC(=O)c1cc(OC)c(OC)c(OC)c1)(c1ccccc1)N(C)C (stereo not shown),17.5
11,C[C@]12CCC3c4ccc(O)cc4CCC3C1C[C@@H](O)[C@@H]2O (stereo partly shown),-15
12,C[C@]12CCC3c4ccc(O)cc4CCC3C1CCC2=O (stereo partly shown),-7.91
13,COCCCOc1cc(C[C@@H](C[C@H](N)[C@@H](O)C[C@H](C(=O)NCC(C)(C)C(N)=O)C(C)C)C(C)C)ccc1OC,-4.92
14,C[C@H]1CN(C[C@H](Cc2ccccc2)C(=O)NCC(=O)O)CC[C@@]1(C)c1cccc(O)c1,13.2
15,Cc1ncc([N+](=O)[O-])n1CC(C)O (stereo not shown),35.8
16,O=C(Nc1ccccc1)OCC(CN1CCCCC1)OC(=O)Nc1ccccc1 (stereo not shown),9.34
17,C[C@]12C=CC(=O)C=C1CCC1C2[C@@H](O)C[C@@]2(C)C1CC[C@]2(O)C(=O)COP(=O)(O)O (stereo partly shown),5.73
18,CC[C@@H]1OC(OC(c2c[nH]cn2)C(NC(=O)c2nc(C(CC(N)=O)NCC(N)C(N)=O)nc(N)c2C)C(=O)NC(C)C(O)C(C)C(=O)NC(C(=O)NCCc2nc(-c3nc(C(=O)NCCCCN=C(N)N)cs3)cs2)C(C)O)[C@@H](O[C@H]2O[C@H](CO)[C@@H](O)[C@H](OC(N)=O)[C@@H]2O)[C@@H](C)[C@@H]1C (stereo partly shown),-5.83
19,NC[C@H]1O[C@H](O[C@H]2[C@H](O)[C@@H](O[C@H]3O[C@H](CO)[C@@H](O)[C@H](N)[C@H]3O)[C@H](N)C[C@@H]2N)[C@H](O)[C@@H](O)[C@@H]1O,16
20,C[C@H](CCC(=O)O)[C@H]1CCC2C3C(=O)CC4CC(=O)CC[C@]4(C)C3CC(=O)[C@@]21C (stereo partly shown),17.3
21,NC[C@H](O)c1ccc(O)c(O)c1 [130720-L3],14.8
22,CC[C@@]1(O)C(=O)OCc2c1cc1n(c2=O)Cc2cc3c([N+](=O)[O-])cccc3nc2-1,-33
